# From PubChem BioAssay
# LDHA inh = qHTS assay for inhibitors of human lactate dehydrogenase; purified LDHA, NADH/diaphorase-resazurin fluorescence; active compounds read low; 0.15% of 480,000 active; L-lactate dehydrogenase A chain (Homo sapiens), P00338; activity change, % (values are at about 110 or 230 µM); in the data active = activity change below about -30%; inconclusive = mostly about -25% to -30%;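 also: plate controls were DMSO wells for no effect and wells without enzyme for full effect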
#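 LDH5 2 nM; NADH 0.06 mM, pyruvate 0.2 mM; 200 mM Tris pH 7.4, EDTA, Tween-20; 5 min RT. Detection: diaphorase 0.133 mg/mL + resazurin 37 µM, fluorescence ex540/em590 at 0 and 20 min; normalized to enzyme-free and DMSO wells.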
# PI4K2A block = qHTS for small molecular inhibitors of PI4K2A; activity change, negative = inhibition, % at 76.9 µM; 0.13% of 420,000 active; purified PI4K2A, ADP-Glo luminescence, 1 h; active compounds read low; Phosphatidylinositol 4-kinase type 2-alpha (Homo sapiens), Q9BTU6; in the data active = activity change below about -50%; inconclusive = mostly about -30% to -49%;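 also: -100% = wells without enzyme as full effect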
# Target sequence (Q9BTU6 whole entry, looked up): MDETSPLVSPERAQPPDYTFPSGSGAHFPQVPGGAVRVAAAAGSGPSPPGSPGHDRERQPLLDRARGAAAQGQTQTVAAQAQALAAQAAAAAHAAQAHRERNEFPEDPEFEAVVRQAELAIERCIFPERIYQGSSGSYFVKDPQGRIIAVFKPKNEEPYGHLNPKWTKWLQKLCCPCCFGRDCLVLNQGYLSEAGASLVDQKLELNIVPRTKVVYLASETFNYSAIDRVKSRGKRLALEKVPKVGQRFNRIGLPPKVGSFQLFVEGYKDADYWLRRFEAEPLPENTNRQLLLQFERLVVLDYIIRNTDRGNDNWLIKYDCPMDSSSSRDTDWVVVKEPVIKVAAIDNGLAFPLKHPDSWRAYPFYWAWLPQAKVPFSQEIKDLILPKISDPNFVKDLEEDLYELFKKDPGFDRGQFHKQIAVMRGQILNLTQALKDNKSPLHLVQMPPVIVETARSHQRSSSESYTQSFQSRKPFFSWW
#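 PI4K2A activity was measured by ADP-Glo luminescence: enzyme (4 ug/mL stock) and phosphatidylinositol (1.2 mM stock) in Tris pH 7.5/MgCl2/EGTA/Triton X-100 buffer were reacted with ATP (300 microM stock) for one hour at ambient temperature.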
# DRD3 agonist = qHTS of D3 Dopamine Receptor Agonist: qHTS. D(3) dopamine receptor (Homo sapiens), P35462. D3R DiscoveRx beta-arrestin cells, luminescence, 90 min. AID 652048, 2013. 0.58% of 410,000 active. max activation, %; in the data active = max activation above about 30%; also: 0% is about no effect
#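 Cells at 1500/well, incubated overnight, then treated with pinned compounds (dopamine as control) for 90 min at 37 degrees C. DiscoveRx reagent added for 30 - 60 minutes at room temperature; luminescence read.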
# DRD3 antagonist = qHTS of D3 Dopamine Receptor Antagonist: qHTS; D(3) dopamine receptor (Homo sapiens), P35462; D3R cells, DiscoveRx beta-arrestin luminescence, antagonist mode; active compounds read low; max response, negative = inhibition, %; 2.5% of 360,000 active; in the data active = max response below about -50%; inconclusive = no clear call, values can overlap the other calls; also: % is scaled to controls: 0 for no effect and ±100 for the full control effect
#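 Cells expressing the human receptor were seeded at 1500 cells/well, incubated overnight at 37 degrees C in 5% CO2, then exposed to library compounds with dopamine controls for 90 minutes at 37 degrees C before luminescent detection.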
# PI5P4K alpha inh = qHTS for Inhibitors of phosphatidylinositol 5-phosphate 4-kinase (PI5P4K). Phosphatidylinositol 5-phosphate 4-kinase type-2 alpha (Homo sapiens), P48426. PI5P4Kalpha enzyme, ADP-Glo luminescence, 60 min; active compounds read low. max response, %. 1.2% of 330,000 active. AID 652105, 2013; active = max response of -50% or lower; inconclusive = between -30% and -50%; inactive = -30% or higher; also: value at the top dose of about 77 µM; % is scaled to controls: 0 for no effect and ±100 for the full control effect
#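 Reactions run in 0.038 M HEPES pH 7.4, 0.28 mM EGTA, 0.1% CHAPS and 5% DMSO, with PI5P4Kalpha, substrate, compound and 5 microM ATP final, one hour at room temperature. Readout is ADP-Glo luminescence.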
# * hit, by the source's call; u = inconclusive; x = no result given. An excerpt weighted towards active compounds, which were near 3.3% of everything screened.
SMILES,LDHA inh,PI4K2A block,DRD3 agonist,DRD3 antagonist,PI5P4K alpha inh
COc1cc(NC(=O)CCN2CCN(C)CC2)cc(OC)c1,0.1,1.1,18.6,7.2,-2.4
CN1CCN(C(=O)c2ccccc2N(Cc2ccccc2)S(=O)(=O)c2ccccc2)CC1,-7.4,-1.4,-56.8,-60.4*,x
Cc1ccc(CN2CCC(C)(Oc3cccc(Cl)c3)C2)cc1 (configuration not stated),-2.7,-2.9,-21.8,-102.7*,-10.9
CCOC(=O)c1ccccc1NC(=O)Cn1c(=O)n(Cc2ccc(C)cc2)c(=O)c2ccccc21,-6.6,x,x,x,x
Cc1ccc(S(=O)(=O)NC(C)(C)CN2CCC(Cc3ccccc3)CC2)cc1,-6.9,4.4,-19.0,-58.8*,1.4
COc1ccc(C(CNC(=O)COc2cccc(C)c2)N2CCCC2)cc1 (configuration not stated),-3.6,-1.3,-2.5,-75.7*,-3.2
CC(NC(=O)C(c1ccccc1)C(C)C)c1ccc2c(c1)CCCC2 (configuration not stated),-0.4,x,x,x,x
CCc1nnc(NS(=O)(=O)c2ccc(NC(=S)NC(=O)c3ccccc3)cc2)s1,-11.8,-0.2,1.0,-29.3,-20.1
CC(Oc1cccc(Cl)c1Cl)C(=O)NN (configuration not stated),1.8,x,x,x,x
CCSc1nc2ccccc2n1C(=O)/C=C\c1ccc(OC)c(OC)c1,1.9,27.8,-3.5,-54.5*,18.6
O=C(Nc1nc(N2C(=O)c3ccccc3C2=O)n(-c2ccccc2)n1)c1ccc(F)cc1,3.3,-6.0,11.9,-54.8*,-1.4
CCOC(=O)N1C/C(=C\c2ccccc2)C(=O)/C(=C/c2ccccc2)C1,-3.6,15.2,-2.9,-52.4*,1.1
COC(=O)[C@]12C[C@H](CC(=O)NCc3cccc4ccccc34)C(=O)N(CCC3=CCCCC3)C1=C[C@H](C1CCCC1)O[C@@H]2C,x,-0.7,x,x,x
Cc1ccc(NC(=O)COc2ncnc3sccc23)cc1S(=O)(=O)N(C)C,-8.0,-0.8,4.8,-6.0,-17.8
CCOC(=O)CCN(C)Cc1ccc(OC)c(OC)c1,6.2,x,x,x,x
CC(=O)/C(N=Nc1cc2c(cc1[N+](=O)[O-])OCCO2)=C(\C)O,-2.0,-2.5,-8.2,7.0,-24.2
NC(=S)N/N=C/c1coc2ccc(Br)cc2c1=O,-2.5,4.0,3.2,-13.8,-22.4
O=C(NN=Cc1ccc2c(c1)OCO2)C1CC1,-3.7,0.5,-9.1,1.5,-0.1
O=C(O)c1ccccc1NS(=O)(=O)c1cccc(N=Nc2c(O)[nH]c(=S)[nH]c2=O)c1,-5.7,-2.1,-0.5,-23.4,-73.8*
Cc1cc(C)n(-c2ccc(C(=O)OCC(=O)NC(=O)NC3CCCC3)cc2)n1,-2.8,x,x,x,x
Cc1cc(OCC(=O)N(Cc2cccs2)c2ccccn2)ccc1Cl,15.6,x,x,x,x
O=Nc1c(O)n(Cc2ccc(Cl)cc2)c2ccccc12,-2.8,4.5,2.0,3.3,2.1
O=C1C=CC(=O)N1c1ccc2c(c1)Cc1cc(F)ccc1-2,-7.2,7.5,5.1,-8.4,-17.8
Cc1ccc2nc(CSc3nnc(N4CCOCC4)n3-c3cccc(F)c3)cn2c1,7.6,x,x,x,x
Nc1nc(-c2ccco2)c(-c2ccco2)s1,11.5,-11.3,-12.1,-57.7*,u
SMILES,LDHA inh,PI4K2A block,DRD3 agonist,DRD3 antagonist,PI5P4K alpha inh
Cc1ccc(NC(=O)c2cnc(NCc3ccc4c(c3)OCO4)nc2C)cc1C,18.7,x,x,x,x
Clc1ccccc1N1CCN(Cc2c[nH]c3ccccc23)CC1,-6.8,0.4,-28.8,-78.1*,-2.8
CN1/C(=C\C=C2/SC(=S)N(CC(=O)O)C2=O)C(C)(C)c2ccccc21,14.6,-19.2,-15.8,-79.5*,-27.0
NC(=O)CC(NC(=O)Cc1ccc(Cl)cc1)c1ccc(NC2CC3CCC2C3)c([N+](=O)[O-])c1 (configuration not stated),7.8,-2.6,-8.0,-63.4*,1.8
O=C(NCCN1CCC(n2c(=O)[nH]c3ccccc32)CC1)c1ccc(F)cc1Cl,1.8,-1.0,-16.5,-76.6*,-2.0
COc1ccccc1OCCNC1CCCC1,-16.6,4.1,-6.5,-76.3*,-6.4
Cc1ccc(C(=O)N2CCN(Cc3ccc4c(c3)OCO4)CC2)o1,-0.7,-1.8,1.5,-61.9*,-2.3
NC(=O)c1ccccc1OCC(=O)NS(=O)(=O)c1ccccc1,-12.0,-3.2,-1.8,-65.5*,x
O=C(CSc1ccccc1Br)c1ccc2c(c1)OCCO2,12.3,x,x,x,x
O=C(Nc1ccc(-c2nc3cccnc3s2)cc1)C1CCCO1 (configuration not stated),-1.5,-57.5*,3.9,5.7,u
O=C(CS(=O)(=O)Cc1ccccc1)Nc1nc2c(s1)CCCC2,-1.6,6.2,-1.8,-16.1,-0.2
N#CC1=C(c2ccccc2)/C(=C/c2ccccc2)OC1=O,-6.5,-5.4,-10.7,-59.3*,3.8
Cc1ccc(C(=O)OCCN2CCN(c3ncc(C(F)(F)F)cc3Cl)CC2)cc1,-0.1,1.2,-16.0,-82.6*,16.8
NCCNC(=O)c1ncsc1-c1cccc(F)c1,-7.3,2.6,-33.1,-52.4*,-2.8
Cc1ccc(C)c(N2CCN(C(=O)CCc3nc(-c4ccccc4Cl)no3)CC2)c1,-3.9,0.1,50.0*,104.8,22.1
CN(C)CC/C=C1\c2cc(Cl)ccc2Sc2cc(F)c(F)cc21,0.1,9.2,-18.4,-104.4*,-0.2
O=c1[nH][nH]c(C(F)(F)F)c1C=Nc1cccc(Cl)c1,-1.5,0.3,0.0,6.1,x
N#Cc1ccccc1S(=O)(=O)N1CCN(C(=O)CN2CCCSc3ccccc32)CC1,-2.5,2.5,1.9,-17.5,3.6
CC1=NN(C(=S)Nc2ccccc2)C(c2ccccc2)C1 (configuration not stated),-14.0,-4.6,-7.6,u,0.5
